# Hsp90 Hop PPI: qHTS Assay for Disrupters of an Hsp90 Co-Chaperone Interaction; Hsp90 C-terminal peptide / TPR2A (Hop) interaction, human; Potency, µM (titrated, usually from 57 µM), for inactives: at the highest dose activity change, negative = inhibition; AlphaScreen TPR2A-His6 binding biotin-Hsp90 C-terminal peptide; 71,000 tested, 0.44% active; active = well fitted curve in either direction with a large enough effect; inconclusive = small, poorly fitted or top-dose-only effect, or another doubt; also: potency is read from the fitted curve at half-maximal effect; % is scaled to controls: 0 for no effect and ±100 for the full control effect
# BRCT PPI red: qHTS Assay for Inhibitors of BRCT-Phosphoprotein Interaction (Red Fluorophore) | Breast cancer type 1 susceptibility protein (Homo sapiens), P38398 | BRCT-phosphopeptide binding, red fluorescence polarization | Potency, µM (doses to about 76.9 µM), inactives show at the top dose activity change, negative = inhibition, hits mostly inhibitors | 75,000 tested, 0.03% active | AID 892, 2007; also: % is scaled to controls: 0 for no effect and ±100 for the full control effect
#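 Rhodamine-labelled pBACH1 10-mer (100 nM) bound to BRCT domain (100 nM) at pH 7.3; compounds incubated 12 min room temperature, polarization read. Free peptide defines full inhibition; unlabelled decapeptide titrated as control.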
# Pol III holo inh: qHTS Assay for Inhibitors of DNA Polymerase III Holoenzyme System | reconstituted DNA polymerase III holoenzyme replication, biochemical | Potency, µM (highest dose often 57.1 µM), without a hit: top-dose activity change, negative = inhibition | 71,000 tested, 0.25% active | AID 603, 2007; also: potency is read from the fitted curve at half-maximal effect; % is scaled to controls: 0 for no effect and ±100 for the full control effect
#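 Reconstituted *E. coli* holoenzyme (0.35 nM Pol III, 1 nM beta, 154 nM SSB, 2 nM primase) was preincubated with compound for 15 min at RT. Synthesis on 1.4 nM ssM13Gori ran 35 min, then was stopped with PicoGreen/EDTA and read as dsDNA fluorescence.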
# YjeE inh: qHTS Assay for Inhibitors of YjeE; 71,000 tested, 0.05% active; Potency, µM; purified YjeE enzyme, qHTS inhibition assay
#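 Fluorescence polarization of a BODIPY Texas Red–ADP probe (2 uM) bound to purified YjeE (10 uM) was read after 15 min room-temperature incubation with compounds. Loss of polarization marks inhibitors; ADP serves as titrated control.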
# Tau filament bind: qHTS Assay for Tau Filament Binding. Microtubule-associated protein tau (Homo sapiens), P10636. recombinant tau filaments, thioflavin S fluorescence, 15 h; filaments grown with octadecylsulfate alongside compound. Potency, µM (titrated, usually from 57.1 µM), for the others: top-dose activity change, negative = inhibition. 71,000 tested, 2% active. AID 596, 2007;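 also: potency is read from the fitted curve at half-maximal effect; % is scaled to controls: 0 for no effect and ±100 for the full control effect; actives lower thioflavin S fluorescence by blocking filaments or displacing dye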
# Target sequence (P10636 whole entry, looked up): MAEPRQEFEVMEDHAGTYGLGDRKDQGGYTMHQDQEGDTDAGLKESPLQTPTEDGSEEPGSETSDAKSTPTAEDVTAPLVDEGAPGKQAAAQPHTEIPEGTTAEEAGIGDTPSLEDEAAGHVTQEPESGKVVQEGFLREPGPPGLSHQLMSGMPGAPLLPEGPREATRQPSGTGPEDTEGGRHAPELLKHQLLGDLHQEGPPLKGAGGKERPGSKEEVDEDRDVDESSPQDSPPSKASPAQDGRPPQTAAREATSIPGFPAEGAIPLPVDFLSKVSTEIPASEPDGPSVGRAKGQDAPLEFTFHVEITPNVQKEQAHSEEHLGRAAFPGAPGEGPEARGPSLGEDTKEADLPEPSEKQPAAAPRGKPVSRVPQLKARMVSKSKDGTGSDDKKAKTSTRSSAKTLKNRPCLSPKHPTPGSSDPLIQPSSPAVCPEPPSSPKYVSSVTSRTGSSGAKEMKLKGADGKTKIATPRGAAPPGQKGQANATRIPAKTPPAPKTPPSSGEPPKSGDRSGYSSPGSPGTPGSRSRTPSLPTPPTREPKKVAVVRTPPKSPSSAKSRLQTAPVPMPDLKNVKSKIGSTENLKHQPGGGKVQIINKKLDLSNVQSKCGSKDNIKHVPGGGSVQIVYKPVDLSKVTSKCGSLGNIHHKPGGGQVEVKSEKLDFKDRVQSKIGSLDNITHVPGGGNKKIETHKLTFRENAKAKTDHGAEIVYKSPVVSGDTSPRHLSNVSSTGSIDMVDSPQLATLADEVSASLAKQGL
#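 Read-out: ThS fluorescence, 450 nm excitation/510 nm emission; lower signal marks blocked filament formation or displaced dye. Tau at 1 uM with 30 uM ODS, 10 uM ThS, 5 mM DTT, 100 mM NaCl, 10 mM HEPES pH 7.4; 15 h, 37 C.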
# BRCT PPI green: qHTS Assay for Inhibitors of BRCT-Phosphoprotein Interaction (Green Fluorophore). BRCA1 BRCT-phosphopeptide binding, green fluorescence polarization. Potency, µM (doses to about 76.9 µM), for the others: at the highest dose activity change, negative = inhibition, actives largely listed as inhibitors. 75,000 tested, 0.05% active. AID 875, 2007;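 also: potency is read from the fitted curve at half-maximal effect; plate controls were peptide without protein for full effect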
#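 Compounds were incubated for 12 min at room temperature with a complex of 100 nM fluorescein-tagged pBACH1 decapeptide and 250 nM His-tagged BRCT protein. Buffer was phosphate pH 7.3 with EDTA, DTT and Tween 20. Disruption of binding lowers the polarization signal.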
# Numbers without * were called inactive; i = inactive; ? = inconclusive; . = no result given; ! = not active in a repeat; [ ] = remark or other dose. Hits are enriched below; roughly 2.3% of the tested compounds scored in any of these assays. Unless noted, calls follow the shape of the dose curve; as a rule, active = well fitted curve in the direction sought with a large enough effect; inconclusive = small, poorly fitted or top-dose-only effect, or another doubt; inactive = no such curve, though single readings can be large; an effect the other way counts as inactive or inconclusive.
SMILES,Hsp90 Hop PPI,BRCT PPI red,Pol III holo inh,YjeE inh,Tau filament bind,BRCT PPI green
O=C(Nc1ccc2c(c1)nc1n2CCN(C2CCCCC2)C1)c1ccco1,-7.9%,0.0%,-8.0%,i,25.1µM*,-3.0%
Cc1ccccc1OCCCC(=O)Nc1ccc(N2CCOCC2)cc1,-15.7%[11 µM],0.3%,3.4%[11.4 µM],i,3.16µM*,0.5%
CCOC(=O)c1cnn2c(C(F)(F)F)cc(-c3cn(C)nc3C)nc12,-7.1%,-1.6%,-1.4%,i,0.5%,-0.3%
CC1CCC2C(=O)N3C(CCC(C)[C@@H]3c3cccc(N4CCOCC4)c3)C(=O)N2C1c1cccc(Br)c1 (some centres undefined),.,0.4%[15.4 µM],.,.,.,0.2%[15.4 µM]
COc1cc(N)ccc1Cc1ccc(N)cc1OC,-12.6%,-0.7%,-6.6%,i,25.1µM*,-4.3%
O=C(CC(=O)c1cc(Cl)ccc1O)c1ccccc1,-8.0%,0.3%,0.1%,i,25.1µM*,-1.0%
O=C(OCCN1C(=O)c2ccccc2C1=O)c1cc(=O)[nH]c2ccccc12,-4.0%,1.9%,-6.1%,i,-25.6%,0.5%
COc1cc(Sc2ccc(C)cc2)c(OC)cc1N,?,-1.7%,1.7%,i,25.1µM*,0.1%
COc1ccc(OC)c(Nc2cc(-c3ccccc3)nc(N)n2)c1,-14.2%,0.5%,-0.6%,i,15.8µM*,-2.2%
COc1ccccc1N1CCN(S(=O)(=O)c2cccc3nsnc23)CC1,-6.7%,1.0%,-2.2%,i,-29.9%,-0.9%
O=S(=O)(c1cccc2nsnc12)N1CCCC1,-4.5%,-0.2%,-5.0%,i,-10.3%,-0.9%
Cc1cc2nc3c(=O)[nH]c(=O)nc-3n(CC(O)C(O)C(O)CO)c2cc1C (centres undefined),-6.0%,-9.1%,227.4%,i,i,12.6µM*!
COC(=O)[C@@]1(Cc2ccccc2)[C@H]2c3cc(C(=O)N(C)C)n(Cc4ccccn4)c3C[C@H]2CN1C(=O)c1ccccc1,-6.5%,-3.0%,12.8%,i,1.7%,1.1%
O=C(Nc1nc(-c2ccccn2)cs1)c1ccc(Cl)s1,7.94µM*,6.8%,-3.4%,i,118.3%,-2.4%
Cc1cc(N)n2ncc(-c3cccc(Br)c3)c2n1,11.0%[11 µM],0.5%,-2.3%[11.4 µM],i,1.58µM*,1.5%
O=C(/C=C/C(=O)Oc1ccccc1C(=O)O)Oc1ccccc1C(=O)O,.,0.2%,.,.,.,0.5%
CCOCC(=O)Nc1nc2ccc(OC)cc2s1,-3.6%,-0.4%,-2.5%,i,-2.1%,0.3%
COc1ccc(CC(=O)Nc2ccc(-c3noc(COc4ccccc4C)n3)cc2)cc1,-0.6%,-1.2%,-9.1%,i,15.2%,-0.8%
CCN1CCN(c2cc(C)c3cc(NC(=O)c4cnccn4)ccc3n2)CC1,-3.0%,1.6%,-10.1%,i,10µM*,-2.0%
Cc1ccc2cc3c(N)c(C(=O)N4CCOCC4)sc3nc2c1,-2.0%,-0.6%,-10.6%,i,-17.9%,0.5%
CCN(CC)c1ccc(NC(=O)Nc2cccc(C(C)=O)c2)cc1,-12.7%,1.8%,2.2%,i,20µM*,0.6%
CC(C)(C)c1ccccc1NC(=O)c1cccnc1,-2.1%,0.6%,31.6µM*,i,-4.8%,-1.8%
CN1CCN(c2nc(-c3ccc4c(c3)OCO4)nc3ccccc23)CC1,-9.3%,1.8%,-5.6%,i,37.1%,-0.3%
Nc1nc(C(=O)O)c(N=Nc2ccccc2)c(=O)[nH]1,-27.0%[11 µM],0.2%[15.4 µM],2.2%[11.4 µM],i,5.01µM*,0.9%[15.4 µM]
CN1CCN(C(c2cccnc2)c2ccc3cccnc3c2O)CC1 (centres undefined),3.16µM*,0.7%,-9.7%,i,-0.8%,0.2%
SMILES,Hsp90 Hop PPI,BRCT PPI red,Pol III holo inh,YjeE inh,Tau filament bind,BRCT PPI green
O=Nc1ccc(Nc2ccccc2)cc1,-11.1%,0.6%,1.3%,i,31.6µM*,-0.8%
CC1Cc2ccccc2N1S(=O)(=O)c1cccc2nsnc12 (centres undefined),-24.4%,0.0%,1.8%,i,25.1µM*,-8.9%
O=C(CNCC1CCCO1)Nc1ccc(N2CCCCCC2)cc1 (centres undefined),-15.8%,-1.7%,-4.8%,i,31.6µM*,-2.4%
O=C(Nc1ccc(-c2noc(COc3ccccc3Cl)n2)cc1)c1ccco1,1.8%,0.6%,10.8%,i,3.16µM*,1.7%
C=CCn1c2ccccc2c2nnc(SCCCn3c(=O)[nH]c4ccccc43)nc21,-20.8%,-1.1%,-14.7%,i,3.16µM*,-6.8%
C=Cc1c(C)c2cc3nc(cc4[nH]c(cc5nc(cc1[nH]2)C(C)=C5CCC(=O)O)c(CCC(=O)OC)c4C)[C@@]1(C)C3=CC=C(C(=O)OC)[C@H]1C(=O)OC (tested in a mixture with another compound),0.251µM*,-0.8%[34.4 µM],1.2%[25.6 µM],i,1.58µM*,-0.8%[34.4 µM]
O=C(O)[C@@H]1CCCN[C@H]1C(=O)O,-5.9%,1.2%,-2.2%,i,-7.7%,-2.7%
CCOC(=O)C1CCCN(C(=O)c2cc3nc(-c4cccc(OC)c4)cc(C(F)(F)F)n3n2)C1 (centres undefined),?,-1.4%,-3.0%,i,-25.8%,-1.1%
CCOc1ccc2nc3sc(C(=O)N4CCN(C)CC4)c(N)c3cc2c1,-7.2%,-0.8%,-2.3%,i,?,0.7%
COc1ccc(OC)c(N)c1,-28.8%,-5.9%,0.9%,i,12.6µM*,-2.7%
CCCCOC(=O)C(C#N)c1nc2ccccc2nc1N1CCN(Cc2ccc3c(c2)OCO3)CC1 (centres undefined),-9.1%,0.3%,-0.3%,i,0.398µM*,0.3%
CCN1CCN(c2cc(C)c3cc(NC(=O)Cc4ccc(OC)c(OC)c4)ccc3n2)CC1,-0.8%,1.6%,-6.7%,i,-28.4%,1.5%
Cc1ccc(-c2cc(-c3ccc(F)cc3)nc(N)c2C#N)o1,-2.6%,2.2%,-3.8%,i,0.4%,-5.1%
Cc1ccc(-c2cc(-c3ccccc3Cl)c(C#N)c(N)n2)o1,-7.6%,0.4%,-3.7%,i,12.6µM*,1.4%
O=C1C2C3C=CC(C3=C3CCCCC3)C2C(=O)N1Cc1ccccc1 (centres undefined),11.0%,-0.8%,0.3%,i,-10.8%,-3.7%
Nc1ccn([C@@H]2CC[C@H](CO)O2)c(=O)n1,5.0%[26 µM],-0.2%[34.4 µM],-1.0%[25.6 µM],i,-22.5%[25.6 µM],0.1%[34.4 µM]

# Bioassay records from PubChem.
